Compounds without any hit were thinned out: in the full panel of roughly 83,000, 20% have a hit.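 A percent growth of 40 corresponds to 60% growth inhibition; 0 means no net growth; -100 means all cells died. Active threshold: below 10.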 Active and inactive are the calls of the source.
What follows are compounds tested on SF-295 CNS (assay: NCI-60 one-dose screen, 48 h (100 = growth as untreated, 0 = no growth, -100 = all killed)). Conditions: 10 µM unless noted.

Question: With `COc1cc2nc(C(=O)N3CCCCC3)cc(Nc3ccccc3)c2cc1OC` as the compound, how does the growth read?
Answer: 96.3% (inactive)

Question: With `CCCOC(=O)c1ccc([N+](=O)[O-])o1` as the compound, how does the growth read?
Answer: 120% (inactive)

Question: With `COc1ccccc1S(=O)(=O)Nc1ccc2c3c(cc(-c4ccoc4)nc13)C(=O)N2C` as the compound, how does the growth read?
Answer: 56.9% (inactive)

Question: `OCc1cnccc1NC12CC3CC(CC(C3)C1)C2` was tested. Which growth did it give?
Answer: 102% (inactive)

Question: For `CC(=O)c1cc2c(c(O)c1C)C(=O)C(=O)c1c(O)cccc1-2`, which growth is on record?
Answer: -82.5% (active)

Question: How did the growth turn out when `Cc1ccc2oc(=O)cc(C3C(C#N)=C(N)Oc4c3ccc3ccccc43)c2c1` (stereo not drawn) was run?
Answer: 75.8% (inactive)

Question: How did the growth turn out when `COc1ccc(-c2coc3c(CO)c(O)ccc3c2=O)cc1` was run?
Answer: 23.1% (inactive)

Question: With `CCOc1ccccc1C(=O)N1CCN(c2cc(Cl)cc(Cl)c2)CC1` as the compound, how does the growth read?
Answer: 17.9% (inactive)

Question: For `CCCCNC(=O)Oc1ccc(/C(=C(/CC)Cc2ccccc2)c2ccc(OCCCN(C)C)cc2)cc1`, which growth is on record?
Answer: 94.9% (inactive)

Question: How did the growth turn out when `C=C1C(=O)O[C@H]2[C@H]1CC/C(COC(=O)c1ccc(C#N)cc1)=C\CC[C@@]1(C)O[C@@H]21` was run?
Answer: 73.3% (inactive)

Question: For `O=C(Nc1ccc(F)cc1)Nc1ccc(Br)c(C(F)(F)F)c1`, which growth is on record?
Answer: 3% (active)

Question: How did the growth turn out when `CCn1c(SC)nnc1-c1cc2c([nH]c3ccccc32)c(-c2cccc(O)c2)n1` was run?
Answer: -20.1% (active)

Question: With `COc1ccccc1S(=O)(=O)Nc1ccc2c3c(cc(-c4cnn(C5CC5)c4)nc13)C(=O)N2C` as the compound, how does the growth read?
Answer: 53.7% (inactive)

Question: For `Nc1nc(Nc2ccc(OCc3cccc(F)c3)cc2)c2c(n1)[nH]c1ccc(O)cc12`, which growth is on record?
Answer: -69.2% (active)

Question: For `CCn1c(SCC(=O)c2ccc(Br)cc2)nnc1-c1cc2c([nH]c3ccccc32)c(-c2cccc(O)c2)n1`, which growth is on record?
Answer: 41.1% (inactive)

Question: Which growth does the source give for `O=C(Cn1c2ccccc2c2ccncc21)N/N=C/c1c[nH]c2ccccc12` here?
Answer: 87.5% (inactive)

Question: How did the growth turn out when `CC(=O)c1cc2c(N)c(C(=O)Nc3cccc(Cl)c3)sc2nc1C` was run?
Answer: 84.3% (inactive)

Question: With `S=c1[nH]nc(Cn2c3ccccc3c3ccncc32)o1` as the compound, how does the growth read?
Answer: 108% (inactive)

Question: With `COc1ccccc1S(=O)(=O)Nc1ccc2c3c(cc(-c4cnn(C)c4)nc13)C(=O)N2C` as the compound, how does the growth read?
Answer: 35.1% (inactive)

Question: With `CCNC(=O)Oc1ccc(/C(=C(/CC)Cc2ccccc2)c2ccc(OCCN3CCOCC3)cc2)cc1` as the compound, how does the growth read?
Answer: 68.7% (inactive)

Question: For `COc1ccc(-c2cc3ccc(N(C)C)cc3nc2N)c(F)c1`, which growth is on record?
Answer: 25.4% (inactive)

Question: `C=C1C(=O)O[C@H]2[C@H]1CC/C(COC(=O)c1ccc(Br)cc1)=C\CC[C@@]1(C)O[C@@H]21` was tested. Which growth did it give?
Answer: 63.7% (inactive)

Question: `CC(=O)O[C@@H]1[C@@H](OC(C)=O)[C@H](OC(C)=O)CO[C@H]1Nc1cccc2ccccc12` was tested. Which growth did it give?
Answer: 94.5% (inactive)

Question: Which growth does the source give for `COc1ccc(C2CC(c3cc(Cl)c(C)cc3OC)=NN2c2ccc(S(N)(=O)=O)cc2)cc1OC` (stereo not drawn) here?
Answer: 123% (inactive)

Question: With `C=C1C(=O)O[C@H]2[C@H]1CC/C(COC(=O)c1cc(OC)c(OC)c(OC)c1)=C\CC[C@@]1(C)O[C@@H]21` as the compound, how does the growth read?
Answer: 51% (inactive)

Question: With `O=C(CNc1cccnc1)Nc1ccc(C(=O)/C=C/c2ccc(Cl)cc2)cc1` as the compound, how does the growth read?
Answer: 93.9% (inactive)

Question: `C/C(=N/NC(=O)Cn1c2ccccc2c2ccncc21)c1cccs1` was tested. Which growth did it give?
Answer: 109% (inactive)

Question: Which growth does the source give for `COc1ccc(/C=N/C2=NNC(C)(c3ccccc3O)N2C(Cc2c[nH]c3ccccc23)C(=O)O)cc1` (stereo not drawn) here?
Answer: 35.3% (inactive)

Question: For `O=C(Nc1ccc(Cl)c(Cl)c1)Nc1ccc(Cl)c([N+](=O)[O-])c1`, which growth is on record?
Answer: -26.6% (active)

Question: For `COc1ccc(C(=O)Cn2cnc3c(Nc4cc(C(=O)Nc5ccc(N6CCN(CCO)CC6)cc5)ccc4C)ncnc32)cc1`, which growth is on record?
Answer: 93.2% (inactive)

Question: With `O=[N+]([O-])c1ccc(NS(=O)(=O)c2ccccc2)c2ccccc12` as the compound, how does the growth read?
Answer: 43% (inactive)

Question: `FC(F)(F)c1cn(CCN2CCOCC2)c2ncnc(Cl)c12` was tested. Which growth did it give?
Answer: 96.5% (inactive)

Question: With `CN1C(=O)C2(SCC(C(=O)NCC(=O)OC(C)(C)C)N2C(=O)C2CCCCC2)c2ccccc21` (stereo not drawn) as the compound, how does the growth read?
Answer: 96.9% (inactive)

Question: `C=C1C(=O)O[C@H]2[C@H]1CC/C(COC(=O)c1cccc3ccccc13)=C\CC[C@@]1(C)O[C@@H]21` was tested. Which growth did it give?
Answer: 47.8% (inactive)

Question: For `C=C1C(=O)O[C@H]2[C@H]1CC/C(COC(=O)c1ccc(Cl)nc1)=C\CC[C@@]1(C)O[C@@H]21`, which growth is on record?
Answer: 74.9% (inactive)

Question: For `CCOc1cccc(Nc2nc(N)nc3[nH]c4ccc(O)cc4c23)c1`, which growth is on record?
Answer: 68.1% (inactive)

Question: For `Cc1ccc2c(C3C(C#N)=C(N)Oc4cc5ccccc5cc43)cc(=O)oc2c1` (stereo not drawn), which growth is on record?
Answer: 9.32% (active)

Question: `CC(C(=O)O)N1C(N)=NNC1c1ccccc1O` (stereo not drawn) was tested. Which growth did it give?
Answer: 99.3% (inactive)

Question: `Cc1cc(N2CCOCC2)nc(N(CCNc2ccnc3cc(Cl)ccc23)Cc2ccco2)n1` was tested. Which growth did it give?
Answer: 6.25% (active)

These compounds were tested on SF-539 CNS in the same assay as above. Conditions: 10 µM unless noted.

Question: For `COc1cc2nc(C(=O)N3CCCCC3)cc(Nc3ccccc3)c2cc1OC`, which growth is on record?
Answer: 95.5% (inactive)

Question: For `CCCOC(=O)c1ccc([N+](=O)[O-])o1`, which growth is on record?
Answer: 93.8% (inactive)

Question: How did the growth turn out when `COc1ccccc1S(=O)(=O)Nc1ccc2c3c(cc(-c4ccoc4)nc13)C(=O)N2C` was run?
Answer: 63.2% (inactive)

Question: Which growth does the source give for `OCc1cnccc1NC12CC3CC(CC(C3)C1)C2` here?
Answer: 108% (inactive)

Question: How did the growth turn out when `CC(=O)c1cc2c(c(O)c1C)C(=O)C(=O)c1c(O)cccc1-2` was run?
Answer: -98.3% (active)

Question: How did the growth turn out when `Cc1ccc2oc(=O)cc(C3C(C#N)=C(N)Oc4c3ccc3ccccc43)c2c1` (stereo not drawn) was run?
Answer: 82.6% (inactive)

Question: With `COc1ccc(-c2coc3c(CO)c(O)ccc3c2=O)cc1` as the compound, how does the growth read?
Answer: 47.9% (inactive)

Question: How did the growth turn out when `CCOc1ccccc1C(=O)N1CCN(c2cc(Cl)cc(Cl)c2)CC1` was run?
Answer: -4.39% (active)

Question: How did the growth turn out when `CCCCNC(=O)Oc1ccc(/C(=C(/CC)Cc2ccccc2)c2ccc(OCCCN(C)C)cc2)cc1` was run?
Answer: 88.5% (inactive)

Question: Which growth does the source give for `C=C1C(=O)O[C@H]2[C@H]1CC/C(COC(=O)c1ccc(C#N)cc1)=C\CC[C@@]1(C)O[C@@H]21` here?
Answer: -32.3% (active)

Question: With `O=C(Nc1ccc(F)cc1)Nc1ccc(Br)c(C(F)(F)F)c1` as the compound, how does the growth read?
Answer: 19.9% (inactive)

Question: For `CCn1c(SC)nnc1-c1cc2c([nH]c3ccccc32)c(-c2cccc(O)c2)n1`, which growth is on record?
Answer: -9.07% (active)

Question: How did the growth turn out when `COc1ccccc1S(=O)(=O)Nc1ccc2c3c(cc(-c4cnn(C5CC5)c4)nc13)C(=O)N2C` was run?
Answer: 60.8% (inactive)

Question: For `Nc1nc(Nc2ccc(OCc3cccc(F)c3)cc2)c2c(n1)[nH]c1ccc(O)cc12`, which growth is on record?
Answer: -84% (active)

Question: `CCn1c(SCC(=O)c2ccc(Br)cc2)nnc1-c1cc2c([nH]c3ccccc32)c(-c2cccc(O)c2)n1` was tested. Which growth did it give?
Answer: 60.9% (inactive)

Question: `O=C(Cn1c2ccccc2c2ccncc21)N/N=C/c1c[nH]c2ccccc12` was tested. Which growth did it give?
Answer: 86.4% (inactive)

Question: With `CC(=O)c1cc2c(N)c(C(=O)Nc3cccc(Cl)c3)sc2nc1C` as the compound, how does the growth read?
Answer: 85.3% (inactive)

Question: For `S=c1[nH]nc(Cn2c3ccccc3c3ccncc32)o1`, which growth is on record?
Answer: 101% (inactive)

Question: `COc1ccccc1S(=O)(=O)Nc1ccc2c3c(cc(-c4cnn(C)c4)nc13)C(=O)N2C` was tested. Which growth did it give?
Answer: 34.6% (inactive)

Question: For `CCNC(=O)Oc1ccc(/C(=C(/CC)Cc2ccccc2)c2ccc(OCCN3CCOCC3)cc2)cc1`, which growth is on record?
Answer: 77.2% (inactive)

Question: `COc1ccc(-c2cc3ccc(N(C)C)cc3nc2N)c(F)c1` was tested. Which growth did it give?
Answer: 49.1% (inactive)

Question: For `C=C1C(=O)O[C@H]2[C@H]1CC/C(COC(=O)c1ccc(Br)cc1)=C\CC[C@@]1(C)O[C@@H]21`, which growth is on record?
Answer: -76.3% (active)

Question: For `CC(=O)O[C@@H]1[C@@H](OC(C)=O)[C@H](OC(C)=O)CO[C@H]1Nc1cccc2ccccc12`, which growth is on record?
Answer: 90.2% (inactive)

Question: `COc1ccc(C2CC(c3cc(Cl)c(C)cc3OC)=NN2c2ccc(S(N)(=O)=O)cc2)cc1OC` (stereo not drawn) was tested. Which growth did it give?
Answer: 103% (inactive)

Question: For `C=C1C(=O)O[C@H]2[C@H]1CC/C(COC(=O)c1cc(OC)c(OC)c(OC)c1)=C\CC[C@@]1(C)O[C@@H]21`, which growth is on record?
Answer: -48.3% (active)

Question: `O=C(CNc1cccnc1)Nc1ccc(C(=O)/C=C/c2ccc(Cl)cc2)cc1` was tested. Which growth did it give?
Answer: 99.6% (inactive)

Question: For `C/C(=N/NC(=O)Cn1c2ccccc2c2ccncc21)c1cccs1`, which growth is on record?
Answer: 108% (inactive)

Question: Which growth does the source give for `COc1ccc(/C=N/C2=NNC(C)(c3ccccc3O)N2C(Cc2c[nH]c3ccccc23)C(=O)O)cc1` (stereo not drawn) here?
Answer: 45.2% (inactive)

Question: How did the growth turn out when `O=C(Nc1ccc(Cl)c(Cl)c1)Nc1ccc(Cl)c([N+](=O)[O-])c1` was run?
Answer: 8.74% (active)

Question: With `COc1ccc(C(=O)Cn2cnc3c(Nc4cc(C(=O)Nc5ccc(N6CCN(CCO)CC6)cc5)ccc4C)ncnc32)cc1` as the compound, how does the growth read?
Answer: 98.2% (inactive)

Question: How did the growth turn out when `O=[N+]([O-])c1ccc(NS(=O)(=O)c2ccccc2)c2ccccc12` was run?
Answer: 45.1% (inactive)

Question: With `FC(F)(F)c1cn(CCN2CCOCC2)c2ncnc(Cl)c12` as the compound, how does the growth read?
Answer: 87% (inactive)

Question: For `CN1C(=O)C2(SCC(C(=O)NCC(=O)OC(C)(C)C)N2C(=O)C2CCCCC2)c2ccccc21` (stereo not drawn), which growth is on record?
Answer: 99.8% (inactive)

Question: How did the growth turn out when `C=C1C(=O)O[C@H]2[C@H]1CC/C(COC(=O)c1cccc3ccccc13)=C\CC[C@@]1(C)O[C@@H]21` was run?
Answer: -93.1% (active)

Question: For `C=C1C(=O)O[C@H]2[C@H]1CC/C(COC(=O)c1ccc(Cl)nc1)=C\CC[C@@]1(C)O[C@@H]21`, which growth is on record?
Answer: -34.5% (active)

Question: With `CCOc1cccc(Nc2nc(N)nc3[nH]c4ccc(O)cc4c23)c1` as the compound, how does the growth read?
Answer: 81.4% (inactive)

Question: `Cc1ccc2c(C3C(C#N)=C(N)Oc4cc5ccccc5cc43)cc(=O)oc2c1` (stereo not drawn) was tested. Which growth did it give?
Answer: 2.31% (active)

Question: `CC(C(=O)O)N1C(N)=NNC1c1ccccc1O` (stereo not drawn) was tested. Which growth did it give?
Answer: 103% (inactive)

Question: How did the growth turn out when `Cc1cc(N2CCOCC2)nc(N(CCNc2ccnc3cc(Cl)ccc23)Cc2ccco2)n1` was run?
Answer: -31.8% (active)
